Reference: PubChem BioAssay (NCI)
About 83,000 compounds went through this panel and 20% of them were active in at least one assay; those are over-represented in the sample as a whole.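 A percent growth of 40 corresponds to 60% growth inhibition; 0 means no net growth; -100 means all cells died. Active threshold: below 10.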 Values without a mark were called inactive. The source made the active and inactive calls.

Key:
Assay in all cases: NCI-60 one-dose screen, 48 h (100 = growth as untreated, 0 = no growth, -100 = all killed)
Conditions in all cases: 10 µM unless noted
NCI-H23 lung = tested on: NCI-H23 lung
NCI-H226 lung = tested on: NCI-H226 lung
NCI-H322M lung = tested on: NCI-H322M lung
HOP-62 NSCLC = tested on: HOP-62 NSCLC
NCI-H460 lung = tested on: NCI-H460 lung
HOP-92 NSCLC = tested on: HOP-92 NSCLC
NCI-H522 lung = tested on: NCI-H522 lung
A549/ATCC NSCLC = tested on: A549/ATCC NSCLC
786-0 renal = tested on: 786-0 renal
COLO 205 colon = tested on: COLO 205 colon
DU-145 prostate = tested on: DU-145 prostate
K-562 leukemia = tested on: K-562 leukemia
MALME-3M melanoma = tested on: MALME-3M melanoma
MDA-MB-231 breast = tested on: MDA-MB-231 breast
RXF 393 renal = tested on: RXF 393 renal
SF-268 CNS = tested on: SF-268 CNS
SF-295 CNS = tested on: SF-295 CNS
SF-539 CNS = tested on: SF-539 CNS
UACC-257 melanoma = tested on: UACC-257 melanoma
M14 melanoma = tested on: M14 melanoma

SMILES | growth (NCI-H23 lung) | growth (NCI-H226 lung) | growth (NCI-H322M lung) | growth (HOP-62 NSCLC) | growth (NCI-H460 lung) | growth (HOP-92 NSCLC) | growth (NCI-H522 lung) | growth (A549/ATCC NSCLC) | growth (786-0 renal) | growth (COLO 205 colon) | growth (DU-145 prostate) | growth (K-562 leukemia) | growth (MALME-3M melanoma) | growth (MDA-MB-231 breast) | growth (RXF 393 renal) | growth (SF-268 CNS) | growth (SF-295 CNS) | growth (SF-539 CNS) | growth (UACC-257 melanoma) | growth (M14 melanoma)
CCOC(=O)c1c(C)nc2c(c1N)/C(=C/c1cccs1)C(=O)N2c1ccc(OC)cc1 | 43.9% | 40.5% | 70.6% | 10.2% | 34.1% | 22% | 29.8% | 34.5% | 5.33% (active) | 63.2% | 44.5% | 59.1% | 26.9% | 36.5% | -23.1% (active) | 47.6% | 47.2% | 7.71% (active) | 36.1% | 58.2%
COc1ccc(C(=O)c2cc(OC)c(C)c(OC)c2)cc1OC(=O)CCl | 27.4% | 104% | 44% | 30.2% | 7.36% (active) | 75.8% | 16.2% | 28.5% | 42% | 80.8% | 12.7% | 9.2% (active) | 69.2% | 30.3% | 18.4% | 44.9% | 17.6% | -7.95% (active) | 60.3% | 6% (active)
Cc1cc(NC(=O)CNc2nc(Oc3ccc(F)cc3)nc(-c3ccc(F)cc3)n2)ccc1Cl | 98.1% | 98.9% | 98.7% | 94.5% | 99.3% | 97.7% | 85.7% | 87.1% | 99.5% | 112% | 112% | 89.5% | 109% | 106% | 92.7% | 100% | 96.9% | 109% | 101% | 104%
O=C(C[n+]1cccc2cc(Cl)ccc21)c1ccc2c(c1)CCCC2 | 8.05% (active) | 39% | 61.6% | 36.2% | 19.8% | 4.68% (active) | -3.94% (active) | 34.5% | 80.4% | 2.8% (active) | 10.5% | 10.6% | -30.9% (active) | 5.63% (active) | 62% | 27.6% | 47.2% | -10.9% (active) | 5.48% (active) | 32.6%
Cc1ccn2c3c(c(C(=O)O)c2c1)C(=O)c1ccccc1C3=O | 2.03% (active) | 114% | 6.55% (active) | 45.5% | -22.4% (active) | 96.8% | 82.5% | -39.6% (active) | 84.2% | 42.1% | -55.7% (active) | 85.4% | -62.7% (active) | 77.2% | 56.9% | 80.3% | 26.9% | 65.8% | 56.4% | -43.5% (active)
C[C@]12CC[C@@H]3c4ccc(O)cc4CC[C@H]3[C@@H]1C[C@H](O)C2 | 100% | 104% | 89.5% | 72.8% | 74.3% | 86.1% | 54.6% | 49.5% | 88.1% | 128% | 93.9% | 19.7% | 80.5% | 64.6% | 100% | 78.4% | 87.3% | 73.5% | 78.5% | 52.7%
CCCCCCCc1n(Cc2ccc3ccccc3c2)c2ccccc2[n+]1Cc1ccc2ccccc2c1 | -76.9% (active) | -70.8% (active) | -86% (active) | -70.6% (active) | -73% (active) | -84.4% (active) | -81.1% (active) | -77.5% (active) | -65.1% (active) | -75.8% (active) | -94.7% (active) | -67.3% (active) | -67.2% (active) | -81.2% (active) | -72.1% (active) | -74.9% (active) | -92% (active) | -88.9% (active) | -76.5% (active) | -72% (active)
